# Experimental data from PubChem BioAssay AID2825 (Sanford-Burnham Center for Chemical Genomics, 2010).
# Hit rate of the full screen: of about 330,000 compounds, about 1,300 (0.39%) were called active. Only a selection was taken, and actives are over-represented in it overall. A number with no mark means an inactive call.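 How the source made its calls: active means inhibition of 50% or more; inactive means inhibition below 50%.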
# Assay: blockers of yeast NLRP3/ASC/caspase-1 reporter – luminescence, uHTS, primary screen (AID 2825);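 further: plate controls were induced DMSO wells for no effect and uninduced yeast grown without galactose for full effect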
# Details: Yeast reconstituted NLRP3/ASC/caspase-1, beta-gal luminescence, 24 h; at 10 µM; hits give high values
row,Structure (SMILES),inhibition
1,CCN1CCN(c2nc3c(c(=O)[nH]2)CCC3)CC1,9.34%
2,CCCCCCCCCCCCn1ccc(=N)cc1,74.5% (active)
3,C[C@]12CC[C@H](O)CC1=C([N+](=O)[O-])CC1C2CC[C@@]2(C)C1CC[C@@H]2O (stereo not given in full),21.9%
4,CSC1=NP(=S)(SC)N(C)c2nc3n(c21)CCC3 (stereo not given),14.6%
5,COC(=O)C1=C(c2ccc3ccccc3c2)C[C@@H]2CC[C@H]1N2C(=O)NCCO,-5.73%
6,Cc1cc(OCc2cc(C(=O)O)oc2C)c2c3c(c(=O)oc2c1)CCCC3,13.3%
7,NCCc1ccc(S(=O)(=O)F)cc1,13.1%
8,c1cc2c(cc1C1OCC3C(c4ccc5c(c4)OCO5)OCC13)OCO2 (stereo not given),16.8%
9,O=C(C1CC(=O)N(C2CCCC2)C1)N1CCC2(CC1)OCCO2 (stereo not given),25.3%
10,Cc1nc2nc(C)c(CCC(=O)N3CCC4(CC3)OCCO4)c(C)n2n1,11.1%
11,C[C@]12CCC3C(CC[C@H]4C[C@@H](O)CC[C@]34C)C1CC[C@@H]2O (stereo not given in full),63.7% (active)
12,CN(C)P(=S)(Nc1ccccc1)C(Cl)(Cl)Cl (stereo not given),24.4%
13,O=C1/C(=C\c2ccc3c(c2)OCO3)N2CCC1CC2,50.3% (active)
14,Cc1ccc(-c2nc3ccccc3c(=O)n2-c2ccc(Br)cn2)cc1,54.6% (active)
15,COC(=O)C(O)(c1ccc(NC(=O)c2ccco2)c(OC)c1)C(F)(F)F (stereo not given),6.52%
16,O=c1c2ccccc2nc(-c2ccco2)n1-c1ccc(Br)cn1,15.6%
17,CN(C)CC1CCCCC1=O (stereo not given),16.4%
18,C[C@]12CC[C@H](O)C[C@H]1CC[C@@H]1C2CC[C@]2(C)[C@@H](C3=CC(=O)OC3)[C@@H](O)C[C@]12O (stereo not given in full),8.26%
19,CC1=C2C(=O)C3C(CC=C4CC(OC5OC(O)C(O)C(O)C5CO)CCC43C)C2CCC12OC1CC(C)CNC1C2C (stereo not given),32.4%
20,C[C@]12CCC3C(CC[C@H]4C[C@@H](O)CC[C@]34C)C1C[C@@H](O)[C@H]2O (stereo not given in full),50.2% (active)
21,c1cc2c(cc1[C@H]1OC[C@H]3[C@@H]1CO[C@@H]3c1ccc3c(c1)OCO3)OCO2,15.5%
22,CNC(=S)N/N=C1\C2CN3CCN(C2)CC1(c1ccccc1)C3,2.33%
23,COc1ccc2[nH]c3c(c2c1)CCN[C@H]3C,10%
24,Cc1cc2ccccn2c1C(C[N+](=O)[O-])c1c(F)cccc1Cl (stereo not given),58.8% (active)
25,Cc1ccc2c(c1)=C/C(=C\c1c(O)[nH]c(=O)[nH]c1=O)C(=O)N=2,8.15%
26,C[N+]1(C)CCOC(O)(c2ccc(-c3ccc(C4(O)C[N+](C)(C)CCO4)cc3)cc2)C1 (stereo not given),5.92%
27,O=c1c2ccccc2nc(-c2ccccc2)n1-c1ccccn1,-1.57%
28,COCCNC(=O)CN1C2CCC1CC(O)(c1cccnc1)C2 (stereo not given),21.8%
29,N=c1ccccn1Cc1ccccc1,1.04%
30,C/C=C/CC1(CC)C(=O)NC(=S)NC1=O,0.922%
